Legend:
Test in all cases: PBM binding z-score (relative to random genomic background probes); higher = stronger binding; sequences stand for … in GC…GCGATTGACAGCGTAGAATGAAGG
[1] = system: FXR:RXRa (NR concentration 270 nM, RXRa partner concentration 90 nM)
Method in brief: (§1)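 Ligand-free nuclear receptor dimers were applied to custom Agilent 4×180K protein-binding microarrays whose double-stranded probes carried direct-repeat seeds, single-nucleotide variants, half-site ablations and random human genomic background sequences in 34-nt variable regions. Incubation lasted 1 h. Binding z-scores were computed against the random background probes from regression-normalized fluorescence.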

[2] = system: LXRa:RXRa (NR concentration 270 nM, RXRa partner concentration 90 nM)
Method in brief: as §1

[3] = system: LXRa homodimer (NR concentration 270 nM)
Method in brief: as §1

[4] = system: LXRb:RXRa (NR concentration 270 nM, RXRa partner concentration 90 nM)
Method in brief: as §1

[5] = system: LXRb homodimer (NR concentration 270 nM)
Method in brief: as §1

[6] = system: PPARa:RXRa (NR concentration 270 nM, RXRa partner concentration 90 nM)
Method in brief: as §1

[7] = system: PPARg:RXRa (NR concentration 180 nM, RXRa partner concentration 90 nM)
Method in brief: as §1

[8] = system: PPARg:RXRa 270nM:90nM, anti-RXR (NR concentration 270 nM, RXRa partner concentration 90 nM)
Method in brief: as §1

[9] = system: PPARg:RXRa 30nM:10nM, anti-RXR (NR concentration 30 nM, RXRa partner concentration 10 nM)
Method in brief: as §1

[10] = system: PPARg:RXRa 90nM:30nM, anti-RXR (NR concentration 90 nM, RXRa partner concentration 30 nM)
Method in brief: as §1

[11] = system: PPARg:RXRa DBDmut IVT, anti-RXR (DBD mutation: RXRa K156A/R161A, NR concentration 270 nM, RXRa partner concentration 90 nM)
Method in brief: as §1

[12] = system: PPARg:RXRa IVT, anti-PPARg (NR concentration 270 nM, RXRa partner concentration 90 nM)
Method in brief: as §1

[13] = system: PPARg DBDmut:RXRa IVT, anti-PPARg (DBD mutation: PPARg1 K132A/R137A, NR concentration 270 nM, RXRa partner concentration 90 nM)
Method in brief: as §1

[14] = system: PPARg DBDmut IVT, anti-PPARg (DBD mutation: PPARg1 K132A/R137A, NR concentration 270 nM)
Method in brief: as §1

[15] = system: PPARg homodimer (NR concentration 180 nM)
Method in brief: as §1

[16] = system: PXR:RXRa (NR concentration 270 nM, RXRa partner concentration 90 nM)
Method in brief: as §1

[17] = system: PXR homodimer (NR concentration 270 nM)
Method in brief: as §1

[18] = system: RARa:RXR (NR concentration 270 nM, RXRa partner concentration 90 nM)
Method in brief: as §1

[19] = system: RARa homodimer (NR concentration 270 nM)
Method in brief: as §1

[20] = system: RARb:RXRa (NR concentration 270 nM, RXRa partner concentration 90 nM)
Method in brief: as §1

Sequence | PBM binding z-score [1] | PBM binding z-score [2] | PBM binding z-score [3] | PBM binding z-score [4] | PBM binding z-score [5] | PBM binding z-score [6] | PBM binding z-score [7] | PBM binding z-score [8] | PBM binding z-score [9] | PBM binding z-score [10] | PBM binding z-score [11] | PBM binding z-score [12] | PBM binding z-score [13] | PBM binding z-score [14] | PBM binding z-score [15] | PBM binding z-score [16] | PBM binding z-score [17] | PBM binding z-score [18] | PBM binding z-score [19] | PBM binding z-score [20]
CGTCCAAGGTCAGCAGTTCAGTGAAAGCGACGTG | 5.17 | 3.5 | 0.594 | 2.73 | -0.167 | 4.42 | 2.78 | 3.37 | 0.482 | 1.82 | 2.51 | 2.84 | 0.0799 | 0.847 | 1.67 | 3.52 | 1.29 | 3.96 | 0.38 | 5.29
AGTCAAAGTTCACTAGGTAACTTAAGATTCAGCT | 5.3 | 5.02 | 3.26 | 3.15 | 1.21 | 4.91 | 6.82 | 6.55 | 3.6 | 5.72 | 2.47 | 4.8 | 2.06 | 1.17 | 1.24 | 4.02 | 2.95 | 3.07 | 1.01 | 4.73
AGTCGAAGTTCATCTAGGTAACGTAAGATATGCT | 2.95 | 2.8 | 1.21 | 1.62 | 0.0848 | 2.8 | 1.9 | 2.32 | 0.883 | 1.66 | 0.32 | 2.06 | 0.625 | 0.713 | 1.04 | 3.3 | 2.97 | 1.67 | 0.799 | 3.05
GTACCAAGGTGAATAGCTCGTTGATGAGTAGGCG | -0.0145 | 0.0679 | -0.285 | -0.246 | -0.451 | 0.416 | 0.554 | 0.238 | -0.33 | -0.123 | 1.55 | 1.7 | -0.0388 | -0.301 | -0.135 | -0.403 | -0.283 | -0.0864 | -0.272 | 0.887
TTACCAAGCTGAAAGGTCGTTGATGCACGCCTTG | 0.616 | 0.94 | -0.316 | 1.04 | -1.11 | 2.08 | 1.29 | 3.29 | 1.06 | 2.53 | -0.529 | 0.156 | -0.407 | -0.623 | 0.193 | 1.72 | -0.0821 | 1.66 | -0.928 | 1.36
TGAATGAGCTTAAAGATCAGGGAACGTGGCGTCG | -0.0785 | -0.405 | -0.642 | -0.65 | -0.626 | -0.428 | 0.39 | 0.417 | -0.0177 | 0.152 | -0.909 | -0.722 | -0.0715 | -0.43 | -0.49 | -0.508 | -0.697 | -0.284 | -0.372 | -0.351
CGTCCAAGTTCAAAGGTCAGTGAAGAGATGACGG | 6.81 | 5.86 | 2.94 | 4.98 | 1.4 | 5.95 | 6.58 | 6.54 | 4.28 | 6.22 | 0.396 | 2.79 | 0.887 | 0.712 | 4.76 | 6.79 | 4.04 | 7.83 | 2.04 | 5.11
CGTCCAAGGTCAGCAGCTCAGTGAAAGCGACGTG | 5.06 | 3.06 | -0.124 | 2.14 | -0.454 | 4 | 1.68 | 2.61 | 0.139 | 1.47 | 2.5 | 2.27 | -0.354 | -0.261 | 1.96 | 2.16 | -0.1 | 2.83 | 0.297 | 4.83
TCTCGGAGGACACGAAGGTCAGAGCCTTCCAGAG | 1.54 | 1.56 | -0.0178 | 1.35 | -0.905 | 2.1 | 0.565 | 1.76 | 2.02 | 1.7 | 1.3 | 0.917 | -1.24 | -1.76 | 1.08 | 2.11 | 0.864 | 2.36 | 0.0341 | 3.33
ATGTGTAGGTTAAGGGTCATTCAGGTTGGTTCGC | 5.28 | 4.85 | 3.49 | 4.71 | 2.56 | 5.72 | 9.4 | 8.54 | 9.74 | 9.9 | 3.87 | 5.47 | 1.46 | 1.87 | 4.52 | 5.44 | 4.53 | 6.37 | 3.77 | 3.91
CCAGACAGGTGAGAAGGTACCTCAGCCTCGATTA | -0.184 | -0.333 | -0.205 | -0.357 | -0.562 | 0.192 | 0.408 | 0.244 | -0.397 | -0.0819 | 0.836 | 0.42 | -0.603 | -0.799 | 0.408 | -0.434 | -0.569 | -0.0825 | -0.214 | 0.313
ATCGAAAGGTCGAGGTGAGTATTGAGAAAGGGAA | 4.14 | 3.39 | -0.0656 | 2.81 | 0.293 | 4.74 | 3.29 | 3.53 | 1.37 | 2.19 | 0.628 | 2.34 | 0.498 | 0.451 | 1.67 | 2.33 | 0.428 | 3.07 | 0.977 | 4.15
ATTGAAAGGTCGAAGGTGAGTATACCCACCCGAA | 4.77 | 3.47 | 0.632 | 2.97 | 0.961 | 4.74 | 5.11 | 5.53 | 2.82 | 5.09 | 0.108 | 2.82 | 1.09 | 0.602 | 2.51 | 3.15 | 0.394 | 4.57 | 0.818 | 3.83
GCAGACAGGTGAAACGCAGGTAACTAAGGGTGGC | -0.237 | 0.0308 | -0.755 | -0.289 | -0.873 | 0.88 | 0.651 | -0.421 | -0.539 | -0.453 | 0.562 | 0.741 | -0.406 | -0.735 | -0.84 | -0.388 | -0.493 | 0.156 | -0.657 | 0.531

Reference: the supplement of paper PMC6555819
